Laboratory results as given in PubChem BioAssay (NCI).
Compounds without any hit were thinned out: in the full panel of roughly 83,000, 20% have a hit.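 A percent growth of 40 corresponds to 60% growth inhibition; 0 means no net growth; -100 means all cells died. Active threshold: below 10.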 A number with no mark means an inactive call. The source made the active and inactive calls.

Legend:
Test in all cases: NCI-60 one-dose screen, 48 h (100 = growth as untreated, 0 = no growth, -100 = all killed)
Details in all cases: 10 µM unless noted
SR leukemia = test system: SR leukemia
RPMI-8226 leukemia = test system: RPMI-8226 leukemia
OVCAR-8 ovarian = test system: OVCAR-8 ovarian
OVCAR-4 ovarian = test system: OVCAR-4 ovarian
SK-OV-3 ovarian = test system: SK-OV-3 ovarian
IGROV1 ovarian = test system: IGROV1 ovarian
OVCAR-3 ovarian = test system: OVCAR-3 ovarian
HS 578T breast = test system: HS 578T breast
NCI/ADR-RES ovarian = test system: NCI/ADR-RES ovarian
T-47D breast = test system: T-47D breast
BT-549 breast = test system: BT-549 breast
MDA-MB-435 melanoma = test system: MDA-MB-435 melanoma
SW-620 colon = test system: SW-620 colon
MCF7 breast = test system: MCF7 breast
HCT-116 colon = test system: HCT-116 colon
HCC-2998 colon = test system: HCC-2998 colon
KM12 colon = test system: KM12 colon
OVCAR-5 ovarian = test system: OVCAR-5 ovarian

| SMILES | growth (SR leukemia) | growth (RPMI-8226 leukemia) | growth (OVCAR-8 ovarian) | growth (OVCAR-4 ovarian) | growth (SK-OV-3 ovarian) | growth (IGROV1 ovarian) | growth (OVCAR-3 ovarian) | growth (HS 578T breast) | growth (NCI/ADR-RES ovarian) | growth (T-47D breast) | growth (BT-549 breast) | growth (MDA-MB-435 melanoma) | growth (SW-620 colon) | growth (MCF7 breast) | growth (HCT-116 colon) | growth (HCC-2998 colon) | growth (KM12 colon) | growth (OVCAR-5 ovarian) [%] |
| --- | --- | --- | --- | --- | --- | --- | --- | --- | --- | --- | --- | --- | --- | --- | --- | --- | --- | --- |
| NC(=S)N/N=C/c1ccc(OCc2ccccc2)cc1 | 62.8% | 1.94% (active) | 78.2% | 44.8% | 80% | 52.8% | 62.1% | 81.2% | 83.7% | 20.8% | 58.4% | 74% | 66.2% | 52.1% | 52.5% | 79.2% | 84.6% |  |
| C=C(CN1CCN(c2cccc(C(F)(F)F)n2)CC1)c1ccc(C(=O)Nc2ccccc2N)cc1 | -20.9% (active) | 4.35% (active) | 18.8% | 32.9% | 21.2% |  | -38.2% (active) | 41.1% | 1.99% (active) |  | 22.8% | -9.74% (active) | 55.2% | 1.51% (active) | 15.5% | -41% (active) | -3.75% (active) | 34.8 |
| Nc1nc2ccc(-c3nc4ccc5[nH]ncc5c4c4c3CCC4)cc2s1 | 20.7% | -49% (active) | 28.6% | 19.3% | -21.7% (active) |  | 39.4% | 7.12% (active) | 27.8% | 31.2% | 47.1% | -35.5% (active) | 6.95% (active) | 13% | 15.9% | 50.9% | 25.1% | 47.6 |
| Cc1ccc(C2CC3c4ccccc4C2C2CCCCN32)cc1 (stereo not drawn) | 106% | 60.1% | 109% | 82.6% | 91.7% |  | 67.7% | 93.3% | 94.1% | 83.6% | 57.4% | 97.8% |  | 95.7% | 95.1% | 93.1% |  | 96.2 |
| CCCCN(CCCC)CCC(C)(O)c1cc2ccccc2c2ccccc12 (stereo not drawn) | 39.7% | 67.3% | 92.6% | 109% | 99.9% | 6.06% (active) | 69% |  | 67.6% | 109% | 121% | 83.9% | 69.5% | 96.5% | 65.6% | 80.3% | 83.8% | 98.6 |
| Cc1cc(Nc2nc(N3CCN(C)CC3)nc3ccccc23)n[nH]1 | 20.7% | 87.2% | 99.6% | 54.5% | 25.5% |  | 75.8% | 50.8% | 122% | 71.2% | 76.2% | 52.2% | 69.2% | 46.2% | 50.3% | 87.6% | 19% | 86.7 |
| Clc1cccc(Nc2nc(Nc3cnc4ccccc4c3)c3[nH]cnc3n2)c1 | 80.8% | 78.3% | 75.6% | 93.9% | 71.2% | 62.3% | 73.6% | 65.6% | 87.2% | 53.7% | 73.7% | 84.4% | 98.1% | 64.9% | 76.4% | 100% | 92.8% |  |
| CN1CCN(Cc2ccc(NC(=O)c3cncc(C#Cc4cnc(N)c5cccnc45)c3)cc2C(F)(F)F)CC1 | 15.4% | 18.5% | 29.5% | 36.8% | -10.9% (active) |  | 34.6% | -2.09% (active) | 87% | 26.2% | 38.9% | 7.67% (active) | 1.78% (active) | 26.8% | 3.52% (active) | 30.2% | 8.81% (active) | 12.5 |
| Nc1cc2nc3ccccc3sc-2cc1=O | 2.91% (active) | 45.2% | 64.4% | 73.3% | 90.8% |  | 65.2% | 85.1% | 81.1% | 71.1% | 63.1% | -68.2% (active) | 84.7% | 44.3% | 72.7% | 100% | 80.8% | 94.2 |
| CSc1ncnc2c1ncn2C1CCCO1 (stereo not drawn) | 113% | 104% | 109% | 95.1% | 104% |  | 120% | 103% | 101% | 107% | 102% | 101% | 116% | 104% | 101% | 113% | 110% | 98.3 |
| COc1ccc(/C(=C/c2ccc3ccccc3c2)c2nn[nH]n2)cc1OC | 15% | 16.6% | 40.5% | 62.7% | 39% |  | -17.3% (active) | 36.5% | -15.4% (active) | 36.1% | 40.3% | -41% (active) | 29.2% | 52.3% | 17.7% | 55.4% | 24.5% | 60 |
| COc1c(Cl)cc(Cl)cc1Cl | 101% | 118% | 112% |  | 107% | 97.4% | 109% | 87.8% | 112% | 104% | 120% | 115% | 91.8% | 111% | 109% | 118% | 109% | 121 |
| Clc1ccc(-c2nnc(COc3ccccc3Cl)o2)cc1 | 83.3% | 88.7% | 76.6% | 39.8% | 95.7% |  | 81.6% | 62% | 66.8% | 69.9% | 89.4% | 58.4% | 91.1% | 78.7% | 51.7% | 86.8% | 82.4% | 83.1 |
| COc1ccc(CCN2CCCn3c2nc2ccccc2c3=O)cc1 | 24.8% | 29.9% | 28.8% | 41.9% | 53.7% |  | -4.64% (active) | 38.9% | 14.7% | 80.8% | 29.5% | -15.2% (active) | 27% | 16.8% | 14.3% | 8.36% (active) | 14.7% | 41.6 |
| COc1ccc2nc(NC(=O)c3cccnc3Nc3cc(OC)c(OC)c(OC)c3)sc2c1 | -12.6% (active) | -1.38% (active) | -10.3% (active) | -65.5% (active) | -40.4% (active) | 68.6% | -62.5% (active) | 44.5% | 4.41% (active) | -7.17% (active) | -90.5% (active) | 7.52% (active) | 27.8% | 8.16% (active) | -2.4% (active) | 77.8% | 11.9% |  |
| Cc1cc(Nc2nc(N3CCNCC3)nc3ccccc23)n[nH]1 | 92.6% | 117% | 115% | 96.2% | 27% |  | 100% | 65.2% | 107% | 93% | 88.6% | 73% | 103% | 87% | 80% | 92.4% | 26.7% | 89.6 |
| CCCCCCCCCCCCCCCC(=O)OCC1OC(n2cnc3c(=S)nc(N)[nH]c32)C(OC(=O)CCCCCCCCCCCCCCC)C1OC(=O)CCCCCCCCCCCCCCC (stereo not drawn) | 11.4% | 30.1% | 55.8% | 78.3% | 20.8% |  | 50% | 119% | 39.4% | 41.3% | 53% | 59.3% | 78.6% | 35% | 32.6% | 53.6% | 71% | 52.1 |
| COC1/C=C\OC2(C)Oc3c(C)c(O)c4c(O)c(c(CN(C)CCO)c(O)c4c3C2=O)NC(=O)/C(C)=C\C=C/C(C)C(O)C(C)C(O)C(C)C(OC(C)=O)C1C (stereo not drawn) | 91.2% | 86.4% | 90.7% | 84.5% | 96.6% |  | 111% | 104% | 103% | 89.3% | 105% | 111% | 105% | 91.6% | 107% | 121% | 106% | 91.7 |
